This passage reports potency estimated from few doses results from article PMC11062922 (Nature Chemical Biology, 2023).

Like-named read-outs stand apart in the source and are kept apart here.

One experiment concerns ABL1. More on the design: species or system human, MV4-11 + K-562 + COLO205 + SK-N-BE2 + OVCAR-8. Particulars: read-out: apparent Kd, compound concentrations: 100 nM and 1000 nM (sheet 'Samples'), n = 1.
The next experiment concerns ABL2. Details: species or system human, MV4-11 + K-562 + COLO205 + SK-N-BE2 + OVCAR-8. Particulars: read-out: apparent Kd, compound concentrations: 100 nM and 1000 nM (sheet 'Samples'), n = 1.
The test system of another experiment is BCR. Details: species or system human, MV4-11 + K-562 + COLO205 + SK-N-BE2 + OVCAR-8. Particulars: read-out: apparent Kd, compound concentrations: 100 nM and 1000 nM (sheet 'Samples'), n = 1.
In another experiment the test system is FYN. Details: species or system human, MV4-11 + K-562 + COLO205 + SK-N-BE2 + OVCAR-8. Particulars: read-out: apparent Kd, compound concentrations: 100 nM and 1000 nM (sheet 'Samples'), n = 1.
In another experiment the test system is HCK. More on the design: species or system human, MV4-11 + K-562 + COLO205 + SK-N-BE2 + OVCAR-8. To be noted: read-out: apparent Kd, compound concentrations: 100 nM and 1000 nM (sheet 'Samples'), n = 1.
The subject of the next experiment is LCK. Details: species or system human, MV4-11 + K-562 + COLO205 + SK-N-BE2 + OVCAR-8. To be noted: read-out: apparent Kd, compound concentrations: 100 nM and 1000 nM (sheet 'Samples'), n = 1.
A further experiment relates to YES1. Details: species or system human, MV4-11 + K-562 + COLO205 + SK-N-BE2 + OVCAR-8. To be noted: read-out: apparent Kd, compound concentrations: 100 nM and 1000 nM (sheet 'Samples'), n = 1.
For another experiment, the system named is GAK. Details: species or system human, MV4-11 + K-562 + COLO205 + SK-N-BE2 + OVCAR-8. Particulars: read-out: apparent Kd, compound concentrations: 100 nM and 1000 nM (sheet 'Samples'), n = 1.
The next experiment concerns RET. More on the design: species or system human, MV4-11 + K-562 + COLO205 + SK-N-BE2 + OVCAR-8. Particulars: read-out: apparent Kd, compound concentrations: 100 nM and 1000 nM (sheet 'Samples'), n = 1.
The next experiment has as its system RIPK2. More on the design: species or system human, MV4-11 + K-562 + COLO205 + SK-N-BE2 + OVCAR-8. To be noted: read-out: apparent Kd, n = 1.
Another experiment has as its system RIPK3. More on the design: species or system human, MV4-11 + K-562 + COLO205 + SK-N-BE2 + OVCAR-8. To be noted: read-out: apparent Kd; compound concentrations: 100 nM and 1000 nM (sheet 'Samples'), CATDS: 1.9089551984729902E-2; n = 1.
For a further experiment, the system named is TNK1. More on the design: species or system human, MV4-11 + K-562 + COLO205 + SK-N-BE2 + OVCAR-8. Particulars: read-out: apparent Kd, compound concentrations: 100 nM and 1000 nM (sheet 'Samples'), n = 1.
For a further experiment, the target named is Q6ZSR9 (human, UniProt Q6ZSR9). Details: species or system MV4-11 + K-562 + COLO205 + SK-N-BE2 + OVCAR-8. To be noted: read-out: apparent Kd, compound concentrations: 100 nM and 1000 nM (sheet 'Samples'), n = 1.
Sequence of Q6ZSR9 (Q6ZSR9 whole entry, looked up): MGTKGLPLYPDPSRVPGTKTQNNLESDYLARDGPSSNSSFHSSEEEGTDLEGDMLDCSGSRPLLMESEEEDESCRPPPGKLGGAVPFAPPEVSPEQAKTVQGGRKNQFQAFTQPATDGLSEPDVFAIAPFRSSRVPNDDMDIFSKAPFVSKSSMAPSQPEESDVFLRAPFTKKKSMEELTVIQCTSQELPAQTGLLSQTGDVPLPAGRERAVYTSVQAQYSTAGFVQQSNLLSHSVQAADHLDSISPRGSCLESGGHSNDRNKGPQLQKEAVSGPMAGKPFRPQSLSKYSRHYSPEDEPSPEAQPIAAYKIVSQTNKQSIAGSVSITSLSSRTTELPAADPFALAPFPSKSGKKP
For the next experiment, the system named is ACOX1. More on the design: species or system human, MV4-11 + K-562 + COLO205 + SK-N-BE2 + OVCAR-8. To be noted: read-out: apparent Kd, n = 1.
A further experiment has as its system CSNK2A2. More on the design: species or system human, MV4-11 + K-562 + COLO205 + SK-N-BE2 + OVCAR-8. To be noted: read-out: apparent Kd, n = 1.
A further experiment relates to CLK1. More on the design: species or system human, MV4-11 + K-562 + COLO205 + SK-N-BE2 + OVCAR-8. To be noted: read-out: apparent Kd; compound concentrations:100 nM and 1000 nM (sheet 'Samples'); n = 1.
[1] abbreviates: compound concentrations:100 nM and 1000 nM (sheet 'Samples').

In the case of `COc1cccc(-n2cnc3c(N/N=C/c4ccncc4)ncnc32)c1` [GW813360X], the potency estimated from few doses with ABL1 (CATDS: 0.132287686029187) was 2030 nM; in the experiment with ABL2 (CATDS: 0.19344614583088601), 869 nM; in the experiment on BCR (CATDS: 0.226928346430948) it was 659 nM.
In the case of `N#Cc1cnc2cc(-c3cnc(CNCCN4CCOCC4)s3)ccc2c1Nc1ccc(Oc2ccccc2)cc1` [GW664114X], the potency estimated from few doses is 1130 nM in the experiment with ABL1 (CATDS: 4.8325821133258902E-2); 831 nM in the experiment on FYN (CATDS: 5.3110051753070202E-2); 69.1 nM with HCK (CATDS: 0.211931822213385); 657 nM with LCK (CATDS: 5.7694634687651798E-2); 361 nM with YES1 (CATDS: 7.4593421105350805E-2).
As for `CC(C)c1nc(-c2cccc(NS(=O)(=O)c3c(F)cccc3F)c2)c(-c2ccnc(Nc3ccc(N4CCOCC4)nc3)n2)s1.Cl` [GSK1723980B], the potency estimated from few doses in the experiment with ABL1 (CATDS: 2.44032415333994E-2) was 301 nM; in the experiment with ABL2 (CATDS: 5.9392404533495001E-2) it was 61.3 nM; in the experiment with BCR (CATDS: 2.01356126413582E-2), 494 nM; in the experiment with FYN (CATDS: 2.5454703773251201E-2), 273 nM; in the experiment on GAK (CATDS: 7.7994003352353694E-2), 41.9 nM; in the experiment on HCK (CATDS: 2.2853369268103E-2), 353 nM. Besides, the potency estimated from few doses with LCK (CATDS: 3.2406283014168501E-2) was 166 nM; with RET (CATDS: 3.0852467961072601E-2), 183 nM; in the experiment on RIPK2 (compound concentrations: 100 nM and 1000 nM (sheet 'Samples'), CATDS: 1.9945459179113199E-2), 508 nM; with RIPK3, 580 nM; with TNK1 (CATDS: 4.2309935228441099E-2), 104 nM; in the experiment on YES1 (CATDS: 2.9075172405301501E-2), 206 nM.
Regarding `CN1CCN(Cc2ccc(NC(=O)Nc3ccc(N(C)c4ccnc(Nc5ccc(CS(C)(=O)=O)cc5)n4)cc3)cc2)CC1.Cl` [GW827654A], the potency estimated from few doses with ABL1 (CATDS: 3.4576588551286799E-2) is 1820 nM; with ABL2 (CATDS: 5.6323659121428699E-2), 400 nM; in the experiment with BCR (CATDS: 3.6645994259317798E-2), 1440 nM; in the experiment with Q6ZSR9 (CATDS: 3.5510221653806698E-2) it was 1630 nM; in the experiment with RET (CATDS: 0.30394920877794601), 22.8 nM; in the experiment with TNK1 (CATDS: 0.12102048296208601) it was 87.9 nM.
As to `Clc1ccc(-c2nn3ncccc3c2-c2ccnc(Nc3ccccc3)n2)cc1` [GW829055X], in the experiment on HCK (CATDS: 3.5992477058575501E-2), the potency estimated from few doses was 1500 nM.
As to `Cc1ccc(C(=O)NC2CC2)cc1-c1ccc2[nH]ncc2c1` [GW820759X], the potency estimated from few doses in the experiment with ACOX1 (compound concentrations: 100 nM and 1000 nM (sheet 'Samples'), CATDS: 0.303559006930335) is 1410 nM.
Consider `Cn1cc(C2=C(c3ccccc3[N+](=O)[O-])C(=O)NC2=O)c2ccccc21` [RO0317753-000], for which the potency estimated from few doses with ACOX1 (compound concentrations: 100 nM and 1000 nM (sheet 'Samples'), CATDS: 8.6924247533373397E-2) is 891 nM.
Turning to `Cc1ccc(CC(=O)N2CCc3cc(-c4cn(C)c5ncnc(N)c45)ccc32)cc1` [GSK2634758A], the potency estimated from few doses in the experiment on ACOX1 (compound concentrations: 100 nM and 1000 nM (sheet 'Samples'), CATDS: 0.17317335895949701) was 1310 nM.
Turning to `CCCN1CCC(Oc2cc(Nc3nc(Nc4cccc(F)c4C(N)=O)c4cc[nH]c4n3)c(OC)cc2Cl)CC1` [GSK1713088A], in the experiment with ACOX1 (compound concentrations: 100 nM and 1000 nM (sheet 'Samples'), CATDS: 0.172971631917821), the potency estimated from few doses was 2220 nM.
In the case of `O=C1Nc2ccc(F)cc2/C1=C/c1ccc[nH]1` [RO0272148-000], the potency estimated from few doses in the experiment with ACOX1 (compound concentrations: 100 nM and 1000 nM (sheet 'Samples'), CATDS: 0.35170736518262402) is 1160 nM.
For the molecule `NC(=O)c1sc(-n2cnc3ccc(C(F)(F)F)cc32)cc1OCc1ccccc1Br` [GW853606X], the potency estimated from few doses with ACOX1 (setting [1]) is 2200 nM.
On to `Cn1cc(C2=C(c3cn(CCCN/C(N)=N/[N+](=O)[O-])c4ccccc34)C(=O)NC2=O)c2ccccc21` [RO0318161-000], for which the potency estimated from few doses in the experiment on ACOX1 (compound concentrations: 100 nM and 1000 nM (sheet 'Samples'), CATDS: 0.32839321732103) was 1100 nM.
Take `COc1cc(N2CCN(C(C)C)CC2)ccc1Nc1nc(Nc2cccc(F)c2C(=O)O)c2cc[nH]c2n1` [GSK1819799A]: the potency estimated from few doses in the experiment on GAK (CATDS: 9.1160563566663896E-2) was 352 nM.
In the case of `COc1cccc(C2=C(c3cn(C)c4c(C)cccc34)C(=O)NC2=O)c1` [RO3301012-000], the potency estimated from few doses with ACOX1 (compound concentrations: 100 nM and 1000 nM (sheet 'Samples'), CATDS: 0.48882093351054501) is 97.9 nM; in the experiment on RIPK2 (compound concentrations: 100 nM and 1000 nM (sheet 'Samples'), CATDS: 0.14252909212912099), 770 nM.
Consider `COc1ccc(S(=O)(=O)NC2CCN(c3cc(C)nc(Nc4cccc(C#N)c4)n3)CC2)cc1.O=C(O)C(F)(F)F` [GSK1653539A], for which the potency estimated from few doses in the experiment with ACOX1 (compound concentrations: 100 nM and 1000 nM (sheet 'Samples'), CATDS: 0.290276615306997) was 1770 nM.
As for `COc1ccc(C2=C(c3cn(C)c4ccccc34)C(=O)NC2=O)cc1OC` [RO3206363-000], the potency estimated from few doses with ACOX1 (compound concentrations: 100 nM and 1000 nM (sheet 'Samples'), CATDS: 3.3243349000795501E-2) was 1570 nM; in the experiment on CSNK2A2 (compound concentrations: 100 nM and 1000 nM (sheet 'Samples'), CATDS: 3.3167701686651403E-2), 1580 nM; in the experiment on HCK (CATDS: 3.6036002051639801E-2), 1170 nM; with Q6ZSR9 (CATDS: 3.9115403920336002E-2), 898 nM.
For the molecule `CCS(=O)(=O)c1ccc(OC)c(Nc2ncc(-c3cccc(F)c3)o2)c1` [GW621970X_KCGS], the potency estimated from few doses with CSNK2A2 (setting [1]) is 2010 nM.
Consider `Cl.Oc1ccc2ncnc(Nc3ccc(OCc4ccccc4)cc3)c2c1` [GI262866A], for which the potency estimated from few doses with ACOX1 (setting [1]) was 830 nM; in the experiment with RIPK2 (setting [1]), 923 nM.
Turning to `Cc1[nH]nc2c1N=C(c1ccccc1Cl)c1cc([N+](=O)[O-])ccc1N2` [RO0274406-000], in the experiment with ACOX1 (compound concentrations: 100 nM and 1000 nM (sheet 'Samples'), CATDS: 6.8791722684654694E-2), the potency estimated from few doses was 1400 nM.
`COc1cc(F)c(F)c(F)c1C(=O)c1cnc(NC2CCN(S(C)(=O)=O)CC2)nc1N` [RO4600703-000]: the potency estimated from few doses is 1010 nM in the experiment with ACOX1 (setting [1]) and 729 nM with CLK1.
Regarding `CCCCCNC(=O)[C@@H]1CCCN2C(=O)CC[C@H](NC(=O)[C@H](Cc3ccc(OP(=O)(O)O)cc3)NC(C)=O)C(=O)N12` [RO0324694-000], in the experiment with ACOX1 (setting [1]), the potency estimated from few doses is 1640 nM.
As for `COc1ccc(-c2nn3ncccc3c2-c2ccnc(Nc3ccc4c(c3)OCCO4)n2)cc1` [GW827106X], the potency estimated from few doses in the experiment on ACOX1 (compound concentrations: 100 nM and 1000 nM (sheet 'Samples'), CATDS: 4.5987124512604401E-2) is 1840 nM; with GAK (CATDS: 6.3505143893273594E-2) it was 888 nM.
Regarding `COc1ccccc1C(=O)c1cnc(NC2CCN(S(C)(=O)=O)CC2)nc1N` [RO4514610-000], the potency estimated from few doses with ACOX1 (setting [1]) was 2190 nM.
